Experimental data published in PubChem BioAssay (NCI).
This is part of a sample that, as a whole, favours compounds with a hit. Of some 79,000 tested, about 15% had one in any assay. Values without a mark were called inactive. Calls of active or inactive are those of the source. No stated cut-off is given here; in the data, active means growth inhibition above about 70%; inactive means the rest.

Tests used:
[1] = NCI Yeast Anticancer Drug Screen. Data for the rad50 strain (AID 155);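 further: 0% = growth of vehicle-only cultures of the same strain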; conditions: S. cerevisiae rad50 strain growth inhibition; at 50.0 µM; hits give high values
In short: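 Yeast carrying a defined DNA repair defect were exposed to test compounds, and growth was compared with vehicle-treated controls to give percent inhibition.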

[2] = NCI Yeast Anticancer Drug Screen. Data for the mec2-1 strain (AID 157); conditions: S. cerevisiae mec2-1 strain, at 50.0 µM, hits give high values
In short: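 mec2-1 yeast strain, carrying an alteration in DNA damage repair or cell cycle control, was exposed to compounds; growth inhibition was measured relative to vehicle-treated controls.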

[3] = NCI Yeast Anticancer Drug Screen. Data for the sgs1 mgt1 strain (AID 161);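 further: 0% = growth of cultures given vehicle only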; conditions: S. cerevisiae sgs1 mgt1 strain, at 50.0 µM, hits give high values
In short: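 Yeast cells carrying a defined DNA-repair defect were exposed to test compounds. Growth inhibition was measured relative to vehicle-treated controls.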

[4] = NCI Yeast Anticancer Drug Screen. Data for the cln2 rad14 strain (AID 165);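 further: 0% = growth equal to vehicle treated cultures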; conditions: S. cerevisiae cln2 rad14 strain, at 50.0 µM, hits give high values
In short: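 Yeast carrying cln2 and rad14 alterations (cell cycle control and DNA damage repair) were exposed to compounds. Growth inhibition was measured against vehicle-treated controls.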

[5] = NCI Yeast Anticancer Drug Screen. Data for the bub3 strain (AID 167); conditions: S. cerevisiae bub3 mutant strain, at 50.0 µM, hits give high values
In short: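 Compounds were applied to a genetically altered yeast strain carrying a cell-cycle control defect. Growth inhibition was scored against vehicle-treated controls.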

[6] = NCI Yeast Anticancer Drug Screen. Data for the mlh1 rad18 strain (AID 175); conditions: S. cerevisiae mlh1 rad18 strain growth inhibition; at 50.0 µM; hits give high values
In short: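 Growth inhibition of the yeast strain was measured after compound exposure and expressed relative to vehicle-treated controls. The strain carries defined defects in DNA damage repair.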

Row | SMILES | growth inhibition [1] | growth inhibition [2] | growth inhibition [3] | growth inhibition [4] | growth inhibition [5] | growth inhibition [6]
1 | CC(C)CC1N=C(OCc2ccccc2)OC1=O (stereo unspecified) | -16.6% | -79.5% | -20.4% | -15.7% | 5.25% | -14.2%
2 | CC(C)OP(=O)(OC(C)C)/C(F)=N/Nc1ccc([N+](=O)[O-])cc1 | 36% | 11.3% | 23.1% | -3.85% | -6.15% | 6.25%
3 | CCO[C@H]1OC(=O)[C@@H]2C(c3ccc([N+](=O)[O-])cc3)=NO[C@H]12 | -12% | -32.5% | -12.9% | 2.7% | 4.85% | -29.8%
4 | CN1CCCS/C1=C1/SC(=S)N(c2ccccc2)C1=O | -16.8% | 13.8% | -5.85% | -5.75% | -28.1% | -17.4%
5 | CN(C)CCCNC(=O)Nc1ccc(Cl)cc1 | 8.15% | 8.15% | 0.15% | 11.8% | -0.35% | 12.8%
6 | CC1=CC(=O)N2C(OC[C@@H]2c2ccccc2)O1 (stereo partly specified) | 3.5% | -11.8% | -12.9% | 9.95% | -18.9% | -21.4%
7 | CC1(C)CC(O)(Cc2ccccc2)C(O)c2ccccc21 (stereo unspecified) | 45.5% | 32.1% | 31.6% | 54.5% | 26.1% | 74.2% (active)
8 | COc1cc(Cc2nccc3cc(OC)c(OC)cc23)c(N=NN(C)C)cc1OC | -14.2% | -7.6% | -4.9% | 5.45% | -10.4% | 8.35%
9 | O=S(=O)(c1ccccc1)n1c2c(c3ccccc31)Cc1ccccc1-2 | -3.75% | 0.75% | -16.9% | -8.4% | -2.1% | -6.55%
10 | CCN(CC)CCN(C(=Nc1ccccc1)N1CCCCC1)c1ccccc1 | 6.8% | -35.2% | -11.5% | 19% | 28.1% | 19.4%
11 | CCc1cc(C(C)(C)C)cc(C(C)(C)C)c1O | 23.6% | 18.4% | -5.75% | 6.05% | 21.4% | 2.2%
12 | Nc1nc(N)[n+]([O-])c(N)c1NCO | -4.85% | 2.9% | -40% | -50.8% | -14% | -25.3%
13 | O=CC1(CCc2ccccc2)NC(=O)NC1=O (stereo unspecified) | 5.3% | 11.2% | 2.55% | -18.9% | -0.4% | 1.25%
14 | COC(=O)C1OC1C(=O)OC (stereo unspecified) | -17.4% | -26.5% | 1.15% | -28.9% | 12.3% | 1.6%
15 | CC(C)(C)OC(=O)NCS(=O)(=O)N(Cc1ccccc1)Cc1ccccc1 | 91.8% (active) | 89% (active) | 51.7% | 82.6% (active) | 79.4% (active) | 89.7% (active)
16 | Cc1ccc(/C=N/NC(=O)Cc2cccc3ccccc23)cc1 | -1.75% | 13.4% | 32.9% | -10.9% | 17.1% | 21.1%
17 | CCCCCCC1=CC(=O)CC(=O)C1 | 25.9% | 7.1% | 16.6% | 13.6% | 18% | 4.25%
18 | Cc1cc(N=Nc2c(O)c3ccccc3[nH]c2=O)ccc1N=Nc1ccc(C(=O)O)cc1 | 1.65% | -9.15% | 3.5% | 1.1% | -14.1% | -8.05%
19 | C[S+](C)CCOC(=O)C(=[N+]=[N-])c1ccc([N+](=O)[O-])cc1 | 32.5% | 9.8% | 44.3% | 25.8% | 9.9% | 59.4%
20 | c1ccc2c(c1)Oc1ccccc1S2 | -14.2% | -2.9% | -0.15% | 3.85% | 7.35% | -0.3%
21 | Cc1cc2c(c(C(=O)NCC(=O)N[C@@H](C)C(=O)OCc3ccccc3)c1)Oc1c(cc(C)cc1C(=O)NCC(=O)N[C@@H](C)C(=O)OCc1ccccc1)S2 | 26.4% | 16.8% | 23.8% | 33% | 19.6% | 33.2%

Row | SMILES | growth inhibition [1] | growth inhibition [2] | growth inhibition [3] | growth inhibition [4] | growth inhibition [5] | growth inhibition [6]
22 | C=CCCCCCCCCO | -12.1% | -3.6% | 8.3% | -13% | -10% | -8.6%
23 | CC/C(=N/N(C)C)C(=O)OC(C)(C)C | -42.9% | -24.6% | -15.8% | -44.6% | 1.35% | -4.2%
24 | c1ccc2c(c1)CCCN2c1nc(N2CCCC2)nc(N2CCOCC2)n1 | -11.6% | -21.8% | 4.4% | 7.25% | 5.45% | -8.25%
25 | Cc1ccc(S(=O)(=O)CC(=O)c2ccc(Br)cc2)cc1 | -2.7% | -21.2% | -16.4% | 4.9% | 6.55% | 8.75%
26 | CCOC(=O)/C(=C(/N)C1OC(COC(c2ccccc2)(c2ccccc2)c2ccccc2)C2OC(C)(C)OC12)C1CC(=O)N(C)C1=O (stereo unspecified) | -4.35% | 16.1% | 12.7% | -27.8% | -7.35% | 41.5%
27 | CC1CCOC(c2ccc(O)cc2)O1 (stereo unspecified) | -4.05% | -13.1% | -4.65% | -29.3% | -14.4% | -3.75%
28 | CCOC(=O)c1cc(OC(C)=O)c2ccccc2c1 | 26.9% | 9.2% | 41.5% | 15.8% | 61.5% | 41.5%
29 | CCNC1=C(C(=O)OCC)C(=O)CO1 | 34% | 15.9% | 24.2% | 9.95% | 0.3% | -0.1%
30 | Cc1ccc(C)c(NS(=O)(=O)c2ccc(Cl)c([N+](=O)[O-])c2)c1 | 97.1% (active) | 98.2% (active) | 97.8% (active) | 96.8% (active) | 97.9% (active) | 98% (active)
31 | Clc1ccc2c(c1)Cc1ccccc1-2 | 38.6% | -6.95% | 34.1% | 7.5% | 51.6% | 22.2%
32 | CC1(C)Oc2ccc3c(=O)cc(-c4ccccc4)oc3c2C1C(=O)O (stereo unspecified) | 4.7% | -14.5% | -18.6% | -22.6% | 9.7% | -24%
33 | Cc1cccc(C)c1NC(=O)N1CCN(C)CC1 | 1.9% | 14.3% | -3.3% | -75.8% | -9.45% | -18.6%
34 | CC(C)CCCC(C)C1CCC2(C)C3=C(CCC12C)C1(C)CCC(=O)C(C)(C)C1CC3 (stereo unspecified) | 73.1% (active) | 57.2% | 83.5% (active) | 44.5% | 14.6% | 34%
35 | C(=C\c1csnn1)/c1ccc(/C=C/c2csnn2)cc1 | -18% | 15.9% | 7.7% | 11.9% | 5.3% | -8.2%
36 | Cc1ccc(S(=O)(=O)OC2C3C4CCC5C3SC3C5C4C23)cc1 (stereo unspecified) | -5.3% | -21.1% | -3.65% | 5.8% | 6.6% | 1.1%
37 | COC1OC(COC(=O)c2ccccc2)C(OC(=O)c2ccccc2)C(OC(=O)c2ccccc2)C1OC(=O)c1ccccc1 (stereo unspecified) | -1.3% | -30.8% | -13.6% | -9.4% | -29.8% | -14.8%
38 | O=C(CSCC(=O)c1ccc([N+](=O)[O-])cc1)c1ccc([N+](=O)[O-])cc1 | -19.4% | -29.6% | 9.85% | -0.65% | -20.1% | -5%
39 | CC1(CCN2CCCC2)NC(=O)NC1=O (stereo unspecified) | 15.9% | -20.3% | -5.25% | 1.05% | 3.4% | 10.9%
40 | Cc1nc(-n2nc(-c3ccccc3)cc2-c2ccccc2)sc1C(=O)/C=C/c1ccccc1 | 6.95% | 18.9% | 14.7% | 9.1% | 29.6% | 12.9%
41 | COc1ccccc1NC(=O)/C(Cc1nc2ccc([N+](=O)[O-])cc2[nH]c1=O)=N\NC(=O)C[N+](C)(C)C | 31.6% | 23.4% | 7.3% | -26.2% | 25.4% | 13.2%
